Results taken from PubChem BioAssay AID1159580 (chemical genetic matrix, 2015).
About 2,000 (36%) of roughly 5,500 compounds were called active. About 18% were inconclusive and are not listed. Cut-off read from the data, not from the text of the source: active = normalized growth mostly below about 0.91 (no sharp cut-off); inconclusive = no clear call, values can overlap the other calls; inactive = mostly above about 0.92. Some of the results follow.

Test: chemical genetic growth profiling, strain panel (AID 1159580);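 note: tested at 20 µM; growth read once vehicle control cultures reached saturation at 30 °C; 1 = growth at the plate median or of vehicle wells; lower values mean less growth of the strain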
Settings: growth OD

Measured: normalized growth

CC(N)C(O)c1ccc(O)c(O)c1 (stereo unspecified)
inactive: S. cerevisiae deletion strains, locus YAL013W, strain DEP1, active compounds read low 1 | S. cerevisiae deletion strains, locus YBR021W, strain FUR4, active compounds read low 0.982 | S. cerevisiae deletion strains, locus YBR229C, strain ROT2, active compounds read low 0.98 | S. cerevisiae deletion strains, locus YCL029C, strain bik1, active compounds read low 0.981 | S. cerevisiae deletion strains, locus YDL035C, strain GPR1, active compounds read low 0.988 | S. cerevisiae deletion strains, locus YDL074C, strain BRE1, active compounds read low 1.02 | S. cerevisiae deletion strains, locus YDL101C, strain DUN1, active compounds read low 0.998 | S. cerevisiae deletion strains, locus YDL134C, strain PPH21, active compounds read low 1.01 | S. cerevisiae deletion strains, locus YDL185W, strain tfp1, active compounds read low 0.977 | S. cerevisiae deletion strains, locus YDL192W, strain arf1, active compounds read low 0.973 | S. cerevisiae deletion strains, locus YDR101C, strain arx1, active compounds read low 0.992 | S. cerevisiae deletion strains, locus YDR150W, strain NUM1, active compounds read low 0.999 | S. cerevisiae deletion strains, locus YDR162C, strain NBP2, active compounds read low 1.04 | S. cerevisiae deletion strains, locus YDR318W, strain mcm21, active compounds read low 0.979 | S. cerevisiae deletion strains, locus YDR388W, active compounds read low 0.98 | S. cerevisiae deletion strains, locus YDR502C, strain sam2, active compounds read low 0.999 | S. cerevisiae deletion strains, locus YEL061C, strain CIN8, active compounds read low 0.998 | S. cerevisiae deletion strains, locus YER110C, active compounds read low 0.97 | S. cerevisiae deletion strains, locus YER155C, strain BEM2, active compounds read low 0.994 | S. cerevisiae deletion strains, locus YER167W, strain BCK2, active compounds read low 0.98 | S. cerevisiae deletion strains, locus YGL078C, strain dbp3, active compounds read low 0.994 | S. cerevisiae deletion strains, locus YGL086W, strain mad1, active compounds read low 0.98 | S. cerevisiae deletion strains, locus YGL248W, strain PDE1, active compounds read low 0.991 | S. cerevisiae deletion strains, locus YGR078C, strain PAC10, active compounds read low 1.02 | S. cerevisiae deletion strains, locus YGR135W, strain pre9, active compounds read low 1.01 | S. cerevisiae deletion strains, locus YGR229C, strain SMI1, active compounds read low 1.02 | S. cerevisiae deletion strains, locus YGR252W, strain gcn5, active compounds read low 0.901 | S. cerevisiae deletion strains, locus YHR030C, strain SLT2, active compounds read low 0.99 | S. cerevisiae deletion strains, locus YHR079C, strain IRE1 (second series), active compounds read low 0.976 | S. cerevisiae deletion strains, locus YHR094C, strain hxt1, active compounds read low 0.988 | S. cerevisiae deletion strains, locus YHR129C, strain ARP1, active compounds read low 0.997 | S. cerevisiae deletion strains, locus YHR200W, strain rpn10, active compounds read low 0.971 | S. cerevisiae deletion strains, locus YIL066C, strain RNR3, active compounds read low 0.986 | S. cerevisiae deletion strains, locus YIL073C, strain SPO22, active compounds read low 0.958 | S. cerevisiae deletion strains, locus YIL125W, strain kgd1, active compounds read low 0.988 | S. cerevisiae deletion strains, locus YIR030C, strain dcg1, active compounds read low 0.993 | S. cerevisiae deletion strains, locus YJL095W, strain BCK1, active compounds read low 1.02 | S. cerevisiae deletion strains, locus YJL134W, strain LCB3, active compounds read low 0.993 | S. cerevisiae deletion strains, locus YJL168C, strain set2, active compounds read low 0.984 | S. cerevisiae deletion strains, locus YJL187C, strain SWE1 (second series), active compounds read low 1.01 | S. cerevisiae deletion strains, locus YJR043C, strain POL32, active compounds read low 1.01 | S. cerevisiae deletion strains, locus YJR075W, strain HOC1, active compounds read low 1.01 | S. cerevisiae deletion strains, locus YKL009W, strain mrt4, active compounds read low 0.972 | S. cerevisiae deletion strains, locus YKL068W, active compounds read low 0.991 | S. cerevisiae deletion strains, locus YKL085W, strain MDH1 (second series), active compounds read low 0.98 | S. cerevisiae deletion strains, locus YKL085W, strain MDH1, active compounds read low 0.98 | S. cerevisiae deletion strains, locus YKL190W, strain CNB1, active compounds read low 1 | S. cerevisiae deletion strains, locus YKR001C, strain vps1, active compounds read low 0.993 | S. cerevisiae deletion strains, locus YLR039C, strain RIC1, active compounds read low 1.01 | S. cerevisiae deletion strains, locus YLR058C, strain SHM2, active compounds read low 0.989 | S. cerevisiae deletion strains, locus YLR102C, strain apc9, active compounds read low 0.989 | S. cerevisiae deletion strains, locus YLR262C, strain YPT6, active compounds read low 0.997 | S. cerevisiae deletion strains, locus YLR268W, strain sec22, active compounds read low 1.01 | S. cerevisiae deletion strains, locus YLR330W, strain CHS5, active compounds read low 0.99 | S. cerevisiae deletion strains, locus YLR342W, strain FKS1 (second series), active compounds read low 0.976 | S. cerevisiae deletion strains, locus YLR371W, strain rom2, active compounds read low 0.971 | S. cerevisiae deletion strains, locus YLR418C, strain cdc73, active compounds read low 1.04 | S. cerevisiae deletion strains, locus YML016C, strain PPZ1, active compounds read low 0.991 | S. cerevisiae deletion strains, locus YML032C, strain rad52, active compounds read low 0.971 | S. cerevisiae deletion strains, locus YML124C, strain tub3, active compounds read low 0.983 | S. cerevisiae deletion strains, locus YMR078C, strain ctf18, active compounds read low 0.971 | S. cerevisiae deletion strains, locus YMR223W, strain ubp8, active compounds read low 0.968 | S. cerevisiae deletion strains, locus YMR263W, strain SAP30, active compounds read low 1.02 | S. cerevisiae deletion strains, locus YMR307W, strain GAS1, active compounds read low 0.95 | S. cerevisiae deletion strains, locus YNL067W, strain RPL9B, active compounds read low 1.02 | S. cerevisiae deletion strains, locus YNL128W, strain TEP1, active compounds read low 0.996 | S. cerevisiae deletion strains, locus YNL153C, strain GIM3, active compounds read low 1.03 | S. cerevisiae deletion strains, locus YNL233W, strain BNI4, active compounds read low 1.02 | S. cerevisiae deletion strains, locus YNL250W, strain rad50, active compounds read low 0.978 | S. cerevisiae deletion strains, locus YNL271C, strain bni1, active compounds read low 0.973 | S. cerevisiae deletion strains, locus YNL298W, strain CLA4, active compounds read low 0.982 | S. cerevisiae deletion strains, locus YNL307C, strain MCK1, active compounds read low 0.99 | S. cerevisiae deletion strains, locus YNL322C, strain KRE1, active compounds read low 0.997 | S. cerevisiae deletion strains, locus YNR052C, strain pop2, active compounds read low 0.959 | S. cerevisiae deletion strains, locus YOL006C, strain TOP1, active compounds read low 1.02 | S. cerevisiae deletion strains, locus YOL012C, strain htz1 0.931 | S. cerevisiae deletion strains, locus YOL147C, strain pex11, active compounds read low 0.983 | S. cerevisiae deletion strains, locus YOR061W, strain CKA2, active compounds read low 0.998 | S. cerevisiae deletion strains, locus YOR069W, strain VPS5, active compounds read low 0.991 | S. cerevisiae deletion strains, locus YOR136W, strain idh2, active compounds read low 0.972 | S. cerevisiae deletion strains, locus YOR144C, strain elg1, active compounds read low 0.977 | S. cerevisiae deletion strains, locus YOR184W, strain ser1, active compounds read low 0.971 | S. cerevisiae deletion strains, locus YOR316C, strain cot1, active compounds read low 0.981 | S. cerevisiae deletion strains, locus YPL055C, strain LGE1, active compounds read low 1.03 | S. cerevisiae deletion strains, locus YPL241C, strain CIN2, active compounds read low 1 | S. cerevisiae deletion strains, locus YPR119W, strain clb2, active compounds read low 0.995 | S. cerevisiae deletion strains, locus YPR141C, strain kar3, active compounds read low 0.976 | S. cerevisiae deletion strains, locus YPR163C, strain tif3, active compounds read low 0.987 | S. cerevisiae deletion strains, locus YPR167C, strain met16, active compounds read low 0.986 | S. cerevisiae deletion strains, strain wtn01, active compounds read low 1.01 | S. cerevisiae strains, strain wild type, active compounds read low 0.994
